From the supplement of paper PMC11732987, “Enantioselective OTUD7B fragment discovery through chemoproteomics screening and high-throughput optimisation” (Communications Chemistry, 2025)
Unmarked numbers belong to inactive results.

Columns and labels:
Experiment in all cases: log2 ratio of Biotin-Ahx-Ub-VS probe labelling (fragment/DMSO); higher = less target engagement (more negative = stronger competition), active = hit call of the paper (q ≤ 0.05, log2 ratio ≤ -1)
Conditions in all cases: compound concentration: 200 uM; treatment time: 3 h
OTUD6B = target: T1, OTUD6B (UniProt Q8N6M0)
T1 sequence (whole entry): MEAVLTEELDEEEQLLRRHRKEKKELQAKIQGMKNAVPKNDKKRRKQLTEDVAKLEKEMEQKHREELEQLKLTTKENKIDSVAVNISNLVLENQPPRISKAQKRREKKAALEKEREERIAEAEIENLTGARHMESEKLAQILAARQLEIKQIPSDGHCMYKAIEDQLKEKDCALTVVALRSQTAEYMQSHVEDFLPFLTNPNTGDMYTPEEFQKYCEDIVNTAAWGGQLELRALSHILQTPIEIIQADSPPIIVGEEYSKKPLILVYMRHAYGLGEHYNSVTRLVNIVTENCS
How it was run: (§1)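 HEK293T lysate (495 µg per sample, in Tris/CHAPS/IGEPAL buffer with protease inhibitors) was exposed in triplicate for 3 h to fragment at 200 µM or to vehicle, then to Biotin-Ahx-Ub-VS at 0.5 µM final for 1 h. Labelled DUBs were enriched on NeutrAvidin, digested with LysC and trypsin, and analysed by diaPASEF LC-MS/MS. Spectronaut label-free quantities were normalised to the global median, and values are average log2 ratios of fragment over vehicle from an unpaired t-test. Only proteins with ≥2 unique peptides were used.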

OTUD7B = target: T2, OTUD7B (UniProt Q6GQQ9)
T2 sequence (whole entry): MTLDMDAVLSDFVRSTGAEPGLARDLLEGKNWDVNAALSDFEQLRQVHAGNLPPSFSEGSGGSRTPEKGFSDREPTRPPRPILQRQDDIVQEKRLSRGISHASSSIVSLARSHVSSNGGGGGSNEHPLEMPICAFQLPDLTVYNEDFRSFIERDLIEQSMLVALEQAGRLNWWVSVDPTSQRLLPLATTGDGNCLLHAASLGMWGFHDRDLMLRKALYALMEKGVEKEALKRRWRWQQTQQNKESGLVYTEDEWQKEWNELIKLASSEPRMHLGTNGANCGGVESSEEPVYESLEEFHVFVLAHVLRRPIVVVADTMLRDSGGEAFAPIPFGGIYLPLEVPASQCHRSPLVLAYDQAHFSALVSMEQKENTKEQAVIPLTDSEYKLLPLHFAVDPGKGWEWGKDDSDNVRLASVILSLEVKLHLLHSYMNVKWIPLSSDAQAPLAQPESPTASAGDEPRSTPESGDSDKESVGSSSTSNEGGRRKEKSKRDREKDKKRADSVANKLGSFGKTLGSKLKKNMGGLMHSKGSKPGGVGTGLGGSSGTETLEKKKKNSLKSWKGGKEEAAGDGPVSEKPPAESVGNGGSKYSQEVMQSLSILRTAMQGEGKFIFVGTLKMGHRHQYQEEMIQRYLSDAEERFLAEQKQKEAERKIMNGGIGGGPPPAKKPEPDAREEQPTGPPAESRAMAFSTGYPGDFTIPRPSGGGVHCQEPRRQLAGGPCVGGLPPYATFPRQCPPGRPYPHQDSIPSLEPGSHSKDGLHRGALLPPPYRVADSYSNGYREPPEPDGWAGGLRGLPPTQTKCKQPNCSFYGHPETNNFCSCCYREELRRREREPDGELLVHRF
How it was run: as §1

PRPF8 = PRPF8 (UniProt Q6P2Q9)
How it was run: as §1

PSMD7 = target: T3, PSMD7 (UniProt P51665)
T3 sequence (whole entry): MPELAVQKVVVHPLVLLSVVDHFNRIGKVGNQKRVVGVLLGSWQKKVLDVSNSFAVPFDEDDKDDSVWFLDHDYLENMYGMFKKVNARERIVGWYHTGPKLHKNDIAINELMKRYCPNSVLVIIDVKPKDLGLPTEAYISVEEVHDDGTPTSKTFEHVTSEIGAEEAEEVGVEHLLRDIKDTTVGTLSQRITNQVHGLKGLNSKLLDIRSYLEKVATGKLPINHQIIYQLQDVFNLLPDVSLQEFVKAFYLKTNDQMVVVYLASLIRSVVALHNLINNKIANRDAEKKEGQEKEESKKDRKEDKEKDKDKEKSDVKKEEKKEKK
How it was run: as §1

UCHL1 = UCHL1 (UniProt P09936)
How it was run: as §1

UCHL3 = target: T4, UCHL3 (UniProt P15374)
T4 sequence (whole entry): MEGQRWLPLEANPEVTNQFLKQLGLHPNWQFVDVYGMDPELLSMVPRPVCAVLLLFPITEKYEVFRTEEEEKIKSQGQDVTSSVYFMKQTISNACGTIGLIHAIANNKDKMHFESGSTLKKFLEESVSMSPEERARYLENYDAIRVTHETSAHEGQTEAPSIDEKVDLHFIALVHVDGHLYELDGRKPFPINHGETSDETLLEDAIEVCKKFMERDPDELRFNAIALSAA
How it was run: as §1

UCHL5 = target: T5, UCHL5 (UniProt Q9Y5K5)
T5 sequence (whole entry): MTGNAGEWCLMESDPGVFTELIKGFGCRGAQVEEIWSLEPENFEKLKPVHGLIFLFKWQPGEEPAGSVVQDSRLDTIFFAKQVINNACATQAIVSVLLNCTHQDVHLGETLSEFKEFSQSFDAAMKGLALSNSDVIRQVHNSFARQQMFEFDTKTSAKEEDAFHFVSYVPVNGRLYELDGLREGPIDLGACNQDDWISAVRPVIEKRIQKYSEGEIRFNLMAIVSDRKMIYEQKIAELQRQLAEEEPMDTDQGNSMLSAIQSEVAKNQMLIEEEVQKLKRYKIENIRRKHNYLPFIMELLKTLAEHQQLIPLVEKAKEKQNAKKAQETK
How it was run: as §1

USP10 = USP10 (UniProt Q14694)
How it was run: as §1

USP15 = target: T6, USP15 (UniProt Q9Y4E8)
T6 sequence (whole entry): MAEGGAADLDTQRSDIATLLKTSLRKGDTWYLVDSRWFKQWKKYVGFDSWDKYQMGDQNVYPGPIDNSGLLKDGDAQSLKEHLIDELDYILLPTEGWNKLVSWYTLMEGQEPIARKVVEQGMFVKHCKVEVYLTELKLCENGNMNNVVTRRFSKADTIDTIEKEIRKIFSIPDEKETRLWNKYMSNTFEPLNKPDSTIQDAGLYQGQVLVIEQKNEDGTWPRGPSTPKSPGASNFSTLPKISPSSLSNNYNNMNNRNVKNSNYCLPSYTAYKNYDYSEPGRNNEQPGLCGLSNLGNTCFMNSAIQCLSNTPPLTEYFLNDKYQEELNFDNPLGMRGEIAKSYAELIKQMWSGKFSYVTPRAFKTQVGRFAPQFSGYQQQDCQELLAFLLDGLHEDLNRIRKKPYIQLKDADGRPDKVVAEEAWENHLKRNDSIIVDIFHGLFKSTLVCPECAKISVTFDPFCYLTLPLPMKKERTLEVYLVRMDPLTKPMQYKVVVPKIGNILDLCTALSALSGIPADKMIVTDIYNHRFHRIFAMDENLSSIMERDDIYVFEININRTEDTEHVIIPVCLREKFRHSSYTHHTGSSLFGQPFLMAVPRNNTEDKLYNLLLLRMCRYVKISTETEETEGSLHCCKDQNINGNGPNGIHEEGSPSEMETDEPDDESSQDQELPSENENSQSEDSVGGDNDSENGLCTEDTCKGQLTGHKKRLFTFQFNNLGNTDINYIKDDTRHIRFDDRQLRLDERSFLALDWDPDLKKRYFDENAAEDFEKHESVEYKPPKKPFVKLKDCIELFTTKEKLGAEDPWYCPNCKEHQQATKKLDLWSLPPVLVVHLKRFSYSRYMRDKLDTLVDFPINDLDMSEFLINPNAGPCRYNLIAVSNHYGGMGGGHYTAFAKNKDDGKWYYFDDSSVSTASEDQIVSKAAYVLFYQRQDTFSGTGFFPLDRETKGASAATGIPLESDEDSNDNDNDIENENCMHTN
How it was run: as §1

USP16 = USP16 (UniProt Q9Y5T5)
How it was run: as §1

USP16, sequence (Q9Y5T5 whole entry, looked up): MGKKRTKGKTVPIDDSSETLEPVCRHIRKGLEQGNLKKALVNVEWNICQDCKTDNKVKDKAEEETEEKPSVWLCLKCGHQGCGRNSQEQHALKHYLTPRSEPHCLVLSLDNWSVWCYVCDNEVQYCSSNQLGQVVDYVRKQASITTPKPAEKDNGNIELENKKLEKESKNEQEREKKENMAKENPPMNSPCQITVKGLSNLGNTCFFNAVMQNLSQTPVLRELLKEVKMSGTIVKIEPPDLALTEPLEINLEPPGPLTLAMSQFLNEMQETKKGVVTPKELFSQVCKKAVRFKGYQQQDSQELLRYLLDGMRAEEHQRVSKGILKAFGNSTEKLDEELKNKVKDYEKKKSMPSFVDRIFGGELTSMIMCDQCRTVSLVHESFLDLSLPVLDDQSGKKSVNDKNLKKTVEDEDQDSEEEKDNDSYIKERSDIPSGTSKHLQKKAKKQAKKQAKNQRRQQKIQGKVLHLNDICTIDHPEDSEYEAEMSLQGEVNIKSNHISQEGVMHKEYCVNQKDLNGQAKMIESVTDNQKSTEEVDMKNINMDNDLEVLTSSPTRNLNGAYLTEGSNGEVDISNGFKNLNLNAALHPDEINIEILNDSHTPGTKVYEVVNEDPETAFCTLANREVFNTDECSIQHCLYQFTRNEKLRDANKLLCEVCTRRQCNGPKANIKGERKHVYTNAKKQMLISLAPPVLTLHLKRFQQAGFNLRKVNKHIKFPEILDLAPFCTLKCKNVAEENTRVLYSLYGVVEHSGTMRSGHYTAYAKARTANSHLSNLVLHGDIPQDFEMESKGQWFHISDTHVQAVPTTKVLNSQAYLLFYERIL
USP10, sequence (Q14694 whole entry): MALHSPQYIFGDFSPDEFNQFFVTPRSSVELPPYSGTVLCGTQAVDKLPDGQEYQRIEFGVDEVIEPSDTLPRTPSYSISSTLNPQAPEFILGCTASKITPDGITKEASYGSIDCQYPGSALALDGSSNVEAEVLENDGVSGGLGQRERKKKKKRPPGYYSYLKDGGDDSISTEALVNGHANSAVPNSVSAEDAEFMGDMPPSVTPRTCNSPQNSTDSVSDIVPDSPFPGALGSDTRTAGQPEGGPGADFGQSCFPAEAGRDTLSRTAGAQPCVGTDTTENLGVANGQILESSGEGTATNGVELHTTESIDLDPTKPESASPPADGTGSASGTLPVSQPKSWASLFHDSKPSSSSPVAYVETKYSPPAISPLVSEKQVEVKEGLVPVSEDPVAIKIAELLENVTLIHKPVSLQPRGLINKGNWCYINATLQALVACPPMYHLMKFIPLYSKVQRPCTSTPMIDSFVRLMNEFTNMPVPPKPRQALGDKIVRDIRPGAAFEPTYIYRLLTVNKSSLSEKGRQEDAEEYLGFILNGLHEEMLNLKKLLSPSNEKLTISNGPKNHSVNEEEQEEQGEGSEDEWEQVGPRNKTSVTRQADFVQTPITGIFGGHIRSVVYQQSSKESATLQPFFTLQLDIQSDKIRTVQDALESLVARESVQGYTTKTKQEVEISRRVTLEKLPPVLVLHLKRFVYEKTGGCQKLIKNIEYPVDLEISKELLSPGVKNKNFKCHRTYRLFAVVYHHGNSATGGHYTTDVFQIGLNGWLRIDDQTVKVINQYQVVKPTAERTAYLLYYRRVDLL
UCHL1, sequence (P09936 whole entry, looked up): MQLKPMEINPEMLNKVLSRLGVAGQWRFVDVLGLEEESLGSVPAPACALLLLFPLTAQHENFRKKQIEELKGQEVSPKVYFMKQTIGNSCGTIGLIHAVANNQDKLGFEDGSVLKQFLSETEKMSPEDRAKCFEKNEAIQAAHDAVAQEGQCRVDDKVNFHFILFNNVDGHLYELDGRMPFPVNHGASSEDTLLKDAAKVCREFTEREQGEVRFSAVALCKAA

## O=C(CCl)N1CC=C(c2c[nH]c3ccccc23)CC1
OTUD6B
  log2 ratio of Biotin-Ahx-Ub-VS probe labelling: -0.33
OTUD7B
  log2 ratio of Biotin-Ahx-Ub-VS probe labelling: -0.605
PRPF8
  log2 ratio of Biotin-Ahx-Ub-VS probe labelling: 0.0222
PSMD7
  log2 ratio of Biotin-Ahx-Ub-VS probe labelling: 0.00731
UCHL1
  log2 ratio of Biotin-Ahx-Ub-VS probe labelling: -1.12 (active)
UCHL3
  log2 ratio of Biotin-Ahx-Ub-VS probe labelling: 0.00279
UCHL5
  log2 ratio of Biotin-Ahx-Ub-VS probe labelling: -0.387
USP10
  log2 ratio of Biotin-Ahx-Ub-VS probe labelling: -0.299
USP15
  log2 ratio of Biotin-Ahx-Ub-VS probe labelling: -1.46 (active)
USP16
  log2 ratio of Biotin-Ahx-Ub-VS probe labelling: 0.156
